TDP1 cell CPT: DT40-hTDP1 cell growth loss with CPT; chicken DT40 Tdp1-/-;hTDP1 cells + 20 nM CPT, ATP luminescence, 48 h; Potency, µM (doses to about 46.2 µM), hits mostly inhibitors; 420,000 tested, 12% active; AID 686979; also: nearly all actives have a fitted effect of over 55% in size
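Chicken DT40 Tdp1-/- cells stably complemented with human TDP1 were seeded at 400 cells/well in medium containing 20 nM camptothecin, exposed to pin-transferred compounds, and grown at 37 °C for at least 48 hr. Viability was read as ATP luminescence.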
KB-V1 cytotox: kills drug-selected multidrug resistant KB-V1 cells; KB-V1 MDR cells viability, CellTiter-Glo, 72 h; AID 1347076; Potency, µM (series often up to 46.1 µM), most hits filed as cytotoxic; 400,000 tested, 3.4% active; also: nearly all actives have a fitted effect of over 60% in size
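KB-V1, DMEM (no phenol red) + 10% FBS; cpd pin-transferred, titration series; 72 h, 37 degrees C; CellTiter-Glo, luminescence. Data normalized, curve-fit.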
KB-3-1 tox: KB-3-1 parental cell cytotoxicity; 400,000 tested, 1.4% active; KB-3-1 viability, CellTiter-Glo ATP luminescence, 72 h; Potency, µM (highest dose often 46.1 µM), usual class: cytotoxic; AID 1347075; also: nearly all actives have a fitted effect of over 60% in size
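Screening of KB-3-1 cells (DMEM, 10% FBS, phenol-red free) ran from lowest to highest compound concentration; after 72 h at 37 °C viability was read luminescently and curves fitted.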
HT1080NT lethal: kills 2HG-producing HT-1080-NT fibrosarcoma cells | Potency, µM (highest dose often 46.1 µM), actives largely listed as cytotoxic | HT-1080-NT fibrosarcoma viability, CellTiter-Glo ATP luminescence, 48 h | AID 686970 | 360,000 tested, 1.6% active;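 also: NT is the 2HG producing partner of a matched IDH1 knockdown line; nearly all actives have a fitted effect of over 55% in size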
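Viability of the 2HG-overproducing fibrosarcoma line after 48 hours of compound exposure at 37 degrees C was determined by luminescence with CellTiter-Glo, and concentration-effect curves were then fitted and categorized.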
HT1080 IDH1KD tx: toxicity to HT-1080 IDH1 knockdown cells (counter line) | HT-1080 IDH1 knockdown viability, ATP luminescence, 48 h | 360,000 tested, 2% active | Potency, µM (highest dose often 46.1 µM), most hits filed as cytotoxic
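% activity derives from luminescence (CellTiter-Glo), normalised to DMSO and no-cell wells. HT-1080-IDH1KD cells, 750/well, had 48 h compound exposure at 37 °C.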
TDP1 cell noCPT: qHTS for Inhibitors of human tyrosyl-DNA phosphodiesterase 1 (TDP1): qHTS in cells in absence of CPT. DT40 Tdp1-/- hTDP1 cells, no CPT, ATP luminescence, 48 h. Potency, µM (titrated, usually from 46.2 µM), usual class: inhibitors. 420,000 tested, 15% active. AID 686978, 2013; also: nearly all actives have a fitted effect of over 55% in size
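DT40 Tdp1-/-;hTDP1 cells, no CPT (DMSO vehicle only), 400 cells/well; compounds pin-transferred; ≥48 hr, 37 °C; CellTiter-Glo 30 min RT dark, luminescence read.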
Hits are given with their value; n = inactive; u = inconclusive; x = no result given; ! = a repeat was not active. Hits are enriched below; roughly 19% of the tested compounds scored in any of these assays. Calls follow the shape of the dose curve; as a rule, active = well fitted curve in the direction sought with a large enough effect; inconclusive = small, poorly fitted or top-dose-only effect, or another doubt; inactive = no such curve, though single readings can be large; an effect the other way counts as inactive or inconclusive.

SMILES | TDP1 cell CPT | KB-V1 cytotox | KB-3-1 tox | HT1080NT lethal | HT1080 IDH1KD tx | TDP1 cell noCPT
O=C(Nc1ccc(F)c(Cl)c1)C1CCN(c2ncnc3c2nc2n3CCCCC2)CC1 | u | u | n | n | n | 18.4µM
CCCOCc1cc(CN2CCN(c3cccc(Cl)c3)CC2)c(O)c2ncccc12 | 5.8µM | x | x | x | x | 5.2µM
CCOC(=O)CSC1=C(C#N)C(c2ccccc2OC)CC(=O)N1 (stereo not drawn) | 16µM | u | u | u | 18µM | 16µM
COc1ccc(CNC(=O)C2CC(C)=C(C)CC2C(=O)O)cc1OC (stereo not drawn) | 1.3µM | u | n | n | n | 1.3µM
COc1ccc(C(=O)NC(=S)Nc2ccccc2N2CCCCC2)cc1[N+](=O)[O-] | 12µM | u | u | n | n | 6.5µM
COc1cc(-c2noc(C)c2C#CC2(N)CCCCC2)cc(OC)c1OC | u | 21µM! | u | n | n | u
COc1cccc(C2(O)CC(C(F)(F)F)=NN2C(=O)c2ccccn2)c1 (stereo not drawn) | u | n | n | n | n | n
CC(C)(C)c1ccc(-n2ncc3c2CCCC3NC(=O)c2cnccn2)cc1 (stereo not drawn) | u | n | u | n | n | 9.2µM
CCCCOc1ccc(C(=O)CCN2CCOCC2)cc1 | 5.2µM | n | n | u | n | 6.5µM
CCCS(=O)(=O)c1c(S(=O)(=O)CCC)c2c3ccccc3ccn2c1C(=O)OC | u | u | n | n | n | 26µM
Cc1cccc(COCC(CC(C)C)N2CCN(C(=O)c3ccc(C(F)(F)F)cc3)CCC2=O)c1 (stereo not drawn) | 23.1µM | n | n | n | n | u
O=C1C2CCCCN2C(=O)N1CCCCN1CCN(c2cccc(C(F)(F)F)c2)CC1 (stereo not drawn) | 10.3µM | n | n | n | n | u
CCCC(=O)N(c1ccc2oc(C)c(C(C)=O)c2c1)S(=O)(=O)c1ccc(C)c([N+](=O)[O-])c1 | 18.4µM | n | n | n | n | 16.4µM
CCCNC(=O)C1(C)CCN(C(=O)COc2ccc(Cl)cc2Cl)C1 (stereo not drawn) | n | n | u | n | n | n
O=C(C(=O)N1CCCC1CO)N1CCCC1CO (stereo not drawn) | n | n | n | n | n | n
O=c1[nH]c(=O)n([C@H]2C[C@H](O)[C@@H](CO)O2)cc1Br | u | n | n | u | n | u
O=C(NC12CC3CC(CC(C3)C1)C2)N1CCN(c2ccccc2)CC1 | u | n | n | n | n | u
CC(C)c1ccc(C2c3[nH]c4ccccc4c3C[C@H]3C(=O)N(c4ccccc4C(=O)N4CCC[C@H]4C(=O)O)C(=O)N23)cc1 (stereo partly drawn) | n | n | n | n | n | n
CCC(C)[C@H]1CNCCN1CCCc1cc(OC)c(OC)c(OC)c1 (stereo partly drawn) | n | n | n | n | n | n
O=C(OCCOc1ccc(Cl)cc1)c1cc(S(=O)(=O)N2CCCCC2)ccc1N1CCOCC1 | 13µM | u | u | n | u | u
O=C1c2ccccc2C2=Nc3ccccc3SC(c3cccc(F)c3)C12 (stereo not drawn) | 16.4µM | 16.4µM | 20.6µM | u | u | 16.4µM
COc1ccc(/C(O)=C2/C(=O)C(=O)N(CCCN3CCOCC3)C2c2ccc(Cl)cc2)cc1 (stereo not drawn) | n | n | n | n | n | n
COc1ccccc1CN1CCSCC1 | n | n | n | n | n | n
CN(Cc1ccccc1)C(=O)CCCn1c(=O)c2cccn2c2cccnc21 | n | n | u | n | n | n
Cn1nc(-c2ccc(N3CCCCC3)c(NC(=O)c3ccco3)c2)c2ccccc2c1=O | 21µM | u | 8.2µM | n | n | 16µM
SMILES | TDP1 cell CPT | KB-V1 cytotox | KB-3-1 tox | HT1080NT lethal | HT1080 IDH1KD tx | TDP1 cell noCPT
COc1ccc(N(CC(=O)Nc2ccc3c(c2)OCO3)S(=O)(=O)c2ccccc2)cc1OC | u | n | u | n | n | u
Cc1cnc(NC(=O)c2cccs2)s1 | n | u | u | n | n | n
CCCN(CC(=O)Nc1ccccc1C)C(=O)CCCOc1ccc(Br)cc1 | u | n | n | n | n | 18µM
CN1C(=O)S/C(=C/c2cccnc2)C1=O | u | n | n | n | n | n
CCCS(=O)(=O)NC(=O)C1(C)CCCN(C(=O)c2ccccc2C(F)(F)F)C1 (stereo not drawn) | n | n | n | u | n | n
O=C(Nc1cccc(C(F)(F)F)c1)C1Cc2c(-c3ccccc3Oc3ccccc3)ccnc2O1 (stereo not drawn) | 23.1µM | 18.4µM | u | u | u | 16.4µM
CCOc1ccc(NC(=O)c2cnccn2)cc1 | n | n | u | n | n | u
CC1=CC(C)(C)Nc2ccc(OC(=O)c3cccnc3)cc21 | 2.91µM | u | u | u | u | 4.61µM
COC(CNC(=O)c1ccc2nc(-c3cccs3)c(-c3cccs3)nc2c1)OC | 18µM | u | n | n | n | 13µM
COc1ccc(NC(=O)c2sc3cc(C(F)(F)F)cnc3c2-c2cccs2)cc1 | n | n | n | n | n | n
CCC(CC)c1nnc(NC(=O)C2CC(=O)N(c3ccc4c(c3)OCCO4)C2)s1 (stereo not drawn) | n | 21µM | n | n | n | u
CCOc1ccc(-c2nc(CSCC(=O)NC3CC3)c(C)o2)cc1 | u | n | n | n | n | u
Cc1ccccc1C(=O)Nc1sc(C)c(C)c1C(=O)c1ccccc1 | u | 7.3µM | n | n | n | u
COc1ccc(-n2c(SCC(=O)C(C)(C)C)nc3ccsc3c2=O)cc1 | n | n | n | n | n | u
CCN(CC)CCCNC(=O)c1cc(Nc2ccc(OC)cc2OC)nc2ccccc12 | u | n | n | n | n | u
COc1cccc(NC(=O)c2cc3c(-c4ccc(Cl)cc4)nn(C)c3s2)c1 | u | n | n | x | x | 14.6µM
CCCOc1ccc(C(=O)NNC(=S)NC(=O)c2ccco2)cc1 | 3.3µM | n | 9.2µM | u | 23µM | 2.9µM
O=C(Nc1ccc(Cl)cc1N1CCOCC1)C1CCCO1 (stereo not drawn) | n | n | n | n | n | n
CC(C)(C)C(=O)Nc1ccccc1C(=O)NCCC(=O)Nc1ccccc1 | n | n | n | n | n | n
COc1ccc(NC(=O)c2cc(-c3ccc4c(c3)OCO4)on2)c(OC)c1 | n | n | n | x | x | n
O=C(NCCc1ccccc1O)c1cc2c(cc1[N+](=O)[O-])OCO2 | n | n | n | n | n | n
CC(C)C(=O)Nc1cccc(NC(=S)NC(=O)c2ccc(Cl)cc2)c1 | u | 2.9µM | u | u | u | 16µM
Cc1cccc(C(=O)NNC(=O)c2ccc(-c3ccccc3)cc2)c1 | u | n | n | n | n | u
COc1ccc(C2OC(CCc3ccccc3)CC3=C2C(=O)OC(C)(C)O3)cc1 (stereo not drawn) | u | n | n | n | n | u
